Inconclusive results are not listed. The source holds several records for some structures; these can differ, active in one and inactive in another. Calls of active or inactive are those of the source. Rule for the calls, unless noted: active = hit-call score of the fitted dose curve at least 0.9, where 1 is the maximum; inactive = score below 0.9.
Legend:
[1] = read-out: Monokine induced gamma interferon (MIG), CXCL9 (gene 4283); assay: BSK_3C_MIG: BioMAP Diversity Plus: 3C Assay for Monokine induced gamma interferon (MIG) Biomarker Activity (AID 2283021); conditions: primary human endothelial cells (HUVEC); actives raise or lower the signal;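 for AC50: MIG protein level measured by immunoassay in the treated endothelial cultures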
Summary of the method: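 After 24 h of treatment, human umbilical vein endothelial cultures (3C system) had their MIG biomarker level determined by ELISA, with DMSO serving as negative control.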

[2] = molecular target: human Vitamin D Receptor (VDR), VDR (gene 7421) (UniProt P11473); assay: ATG_VDR_TRANS: Attagene TRANS-FACTORIAL HepG2 Assay for human Vitamin D Receptor (VDR) (AID 2283022; active = hit-call score of the fitted dose curve at least 0.9, where 1 is the maximum)
Summary of the method: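 HepG2 cells were transiently transfected with multiple GAL4-UAS reporter units, so signal reflects exogenous chimeric receptor-Gal4 activity. After 24 h compound exposure, reporter mRNA was measured by RT-PCR, fluorescent labelling and capillary electrophoresis, fitted for gain of signal versus DMSO.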

[3] = BSK_3C_SRB: Viability Assessment in the BioMAP Diversity Plus: 3C Assay (AID 2283023); conditions: primary human endothelial cells (HUVEC);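 note: fitted both ways against DMSO so a hit may be signal rise or drop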
Summary of the method: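 Primary human umbilical vein endothelial cells in the 3C system were read 24 h after compound dosing. Total protein was stained with 0.1% sulforhodamine B after 10% TCA fixation and read at 560 nm, with bidirectional fitting against DMSO as baseline.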

[4] = BSK_3C_Vis: BioMAP Diversity Plus: 3C Assay for Morphology Visualization (AID 2283025); conditions: primary human endothelial cells (HUVEC);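 note: fitted both ways so gain or loss versus DMSO counts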;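 for AC50: light microscopy image of cell morphology used as background control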
Summary of the method: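 Endothelial cells from human umbilical vein were treated with test chemicals for 24 h and inspected by light microscopy for changes in cell conformation.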

[5] = read-out: Pselectin, SELP (gene 6403); assay: BSK_4H_Pselectin: BioMAP Diversity Plus: 4H Assay for Pselectin Biomarker Activity (AID 2283026); conditions: primary human endothelial cells (HUVEC); actives raise or lower the signal
Summary of the method: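 Human vascular endothelium from umbilical vein; P-selectin measured by ELISA at 24 h post-dose, with cytotoxicity checked by sulforhodamine B total-protein staining in parallel cultures (0.1% SRB after 10% TCA fixation, read at 560 nm).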

[6] = BSK_4H_SRB: Viability Assessment in the BioMAP Diversity Plus: 4H Assay (AID 2283027); conditions: primary human endothelial cells (HUVEC);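 note: cells exposed to compound for 24 h before staining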;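 for AC50: curves fitted both ways versus DMSO so AC50 may be loss or gain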
Summary of the method: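 Human umbilical vein endothelial cells were dosed with chemical and, after 24 h, fixed with 10% TCA, stained with 0.1% sulforhodamine B, and read at 560 nm to give total protein as a cytotoxicity measure. Bidirectional fitting relative to DMSO control.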

[7] = BSK_BE3C_SRB: Viability Assessment in the BioMAP Diversity Plus: BE3C Assay (AID 2283028); conditions: primary human bronchial epithelial cells;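 for AC50: fitted both ways so AC50 may mark signal gain or loss versus DMSO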
Summary of the method: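 Human primary bronchial epithelial cells were exposed to test chemicals for 24 h. Total protein in parallel cultures was then measured by staining with 0.1% sulforhodamine B after 10% TCA fixation, with absorbance read at 560 nm. Activity was fitted bidirectionally against DMSO.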

[8] = read-out: Thrombomodulin, THBD (gene 7056); assay: BSK_3C_Thrombomodulin: BioMAP Diversity Plus: 3C Assay for Thrombomodulin Biomarker Activity (AID 2283029); conditions: primary human endothelial cells (HUVEC); actives raise or lower the signal
Summary of the method: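 Thrombomodulin ELISA, human primary HUVEC, 24 h post-dose; data fitted in both directions relative to DMSO.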

[9] = read-out: Urokinase-type plasminogen activator receptor (uPAR), PLAUR (gene 5329); assay: BSK_4H_uPAR: BioMAP Diversity Plus: 4H Assay for Urokinase-type plasminogen activator receptor (uPAR) Biomarker Activity (AID 2283030); conditions: primary human endothelial cells (HUVEC); actives raise or lower the signal
Summary of the method: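 Primary human umbilical vein endothelial cells were exposed to chemical for 24 h before cell-surface uPAR was quantified by ELISA. Activity was fitted bidirectionally against the DMSO negative control baseline.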

[10] = read-out: Vascular endothelial growth factor receptor 2 (Homo sapiens) (UniProt P35968); assay: BSK_4H_VEGFRII: BioMAP Diversity Plus: 4H Assay for Vascular endothelial growth factor receptor 2 (VEGFR2) Biomarker Activity (AID 2283031); conditions: primary human endothelial cells (HUVEC); actives raise or lower the signal;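 for AC50: cell-surface VEGFR2 protein level quantified by ELISA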
Summary of the method: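 Primary human umbilical vein endothelial cells in the BioMAP 4H system were dosed with test chemical, and 24 h later VEGFRII was measured by ELISA. Activity was fitted bidirectionally against DMSO as negative control and baseline.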

[11] = read-out: Human Leukocyte Antigen - DR isotype (HLADR), HLA-DRA (gene 3122); assay: BSK_BE3C_HLADR: BioMAP Diversity Plus: BE3C Assay for Human Leukocyte Antigen - DR isotype (HLADR) Biomarker Activity (AID 2283032); conditions: primary human bronchial epithelial cells; actives raise or lower the signal
Summary of the method: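 Signal came from an ELISA for HLA-DR in human bronchial epithelial primary cells harvested 24 h after treatment; gain- and loss-of-signal fitting used DMSO controls as reference.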

[12] = read-out: Vascular cell adhesion molecule 1 (VCAM1), VCAM1 (gene 7412); assay: BSK_4H_VCAM1: BioMAP Diversity Plus: 4H Assay for Vascular cell adhesion molecule 1 (VCAM1) Biomarker Activity (AID 2283033); conditions: primary human endothelial cells (HUVEC); actives raise or lower the signal;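 note: cell-surface VCAM-1 protein measured by ELISA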
Summary of the method: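 Endpoint derived from bidirectional fitting against DMSO controls of VCAM-1 ELISA signal in umbilical vein endothelial cells sampled at 24 h following treatment.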

[13] = read-out: Interferon-gamma inducible Protein 10 (IP10), CXCL10 (gene 3627); assay: BSK_BE3C_IP10: BioMAP Diversity Plus: BE3C Assay for Interferon-gamma inducible Protein 10 (IP10) Biomarker Activity (AID 2283034); conditions: primary human bronchial epithelial cells; actives raise or lower the signal
Summary of the method: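 Using primary human bronchial epithelial cultures, the assay captures IP-10 by ELISA one day (24 h) after exposure. Parallel SRB staining of total protein flags overt cytotoxicity. Fits run bidirectionally relative to DMSO.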

[14] = read-out: Monokine induced gamma interferon (MIG), CXCL9 (gene 4283); assay: BSK_BE3C_MIG: BioMAP Diversity Plus: BE3C Assay for Monokine induced gamma interferon (MIG) Biomarker Activity (AID 2283035); conditions: primary human bronchial epithelial cells; actives raise or lower the signal;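 note: MIG protein measured by ELISA in BE3C cultures after 24 h of dosing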
Summary of the method: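 ELISA read-out of MIG in human lung bronchial epithelial primary cultures, 24 h post-dosing. Bidirectional curve fit vs DMSO baseline.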

[15] = read-out: Plasminogen activator inhibitor-1 (PAI1), SERPINE1 (gene 5054); assay: BSK_BE3C_PAI1: BioMAP Diversity Plus: BE3C Assay for Plasminogen activator inhibitor-1 (PAI1) Biomarker Activity (AID 2283037); conditions: primary human bronchial epithelial cells; actives raise or lower the signal
Summary of the method: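 PAI-1 biomarker levels in treated human bronchial epithelial cells are determined by ELISA at 24 h. Both increases and decreases relative to DMSO are fitted.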

[16] = read-out: Urokinase-type plasminogen activator receptor (uPAR), PLAUR (gene 5329); assay: BSK_BE3C_uPAR: BioMAP Diversity Plus: BE3C Assay for Urokinase-type plasminogen activator receptor (uPAR) Biomarker Activity (AID 2283039); conditions: primary human bronchial epithelial cells; actives raise or lower the signal
Summary of the method: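 A uPAR ELISA serves as the readout, taken 24 h after treating primary human bronchial epithelial cells. Responses in either direction are fitted against DMSO, which defines baseline activity.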

[17] = read-out: Interleukin-6 (IL6), IL6 (gene 3569); assay: BSK_CASM3C_IL6: BioMAP Diversity Plus: CASM3C Assay for Interleukin-6 (IL6) Biomarker Activity for (AID 2283040); conditions: primary human coronary artery smooth muscle cells; actives raise or lower the signal
[18] = read-out: Transforming growth factor beta 1 (TGFb1), TGFB1 (gene 7040); assay: BSK_BE3C_TGFb1: BioMAP Diversity Plus: BE3C Assay for Transforming growth factor beta 1 (TGFb1) Biomarker Activity (AID 2283036;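 note: TGF-b1 protein level measured by ELISA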); conditions: primary human bronchial epithelial cells; actives raise or lower the signal
Summary of the method: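 In this human primary bronchial epithelial system, an ELISA quantified TGF-b1 one day after dosing. Endpoint changes in either direction were fitted relative to DMSO.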

[19] = read-out: urokinase plasminogen activator (uPA), PLAU (gene 5328); assay: BSK_BE3C_uPA: BioMAP Diversity Plus: BE3C Assay for urokinase plasminogen activator (uPA) Biomarker Activity (AID 2283038); conditions: primary human bronchial epithelial cells; actives raise or lower the signal;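 note: uPA protein level quantified by ELISA in cell cultures; uPA read one day after compound addition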
Summary of the method: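 Human primary bronchial epithelial cells were exposed to chemical for 24 h, then uPA levels were measured by ELISA. Responses were fitted bidirectionally against DMSO as negative control and baseline. Parallel SRB staining of total protein gauged overt cytotoxicity.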

[20] = read-out: Matrix Metallopeptidase 1 (MMP1), MMP1 (gene 4312); assay: BSK_BE3C_MMP1: BioMAP Diversity Plus: BE3C Assay for Matrix Metallopeptidase 1 (MMP1) Biomarker Activity (AID 2283024); conditions: primary human bronchial epithelial cells; actives raise or lower the signal
Summary of the method: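 Dose cells, wait 24 h, run MMP1 ELISA; cells are human bronchial epithelial primaries. Both increases and decreases relative to DMSO counted.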

Measured: AC50

Chain of human Vitamin D Receptor (VDR), VDR (gene 7421) (P11473 whole entry, looked up, the tested form may be a part): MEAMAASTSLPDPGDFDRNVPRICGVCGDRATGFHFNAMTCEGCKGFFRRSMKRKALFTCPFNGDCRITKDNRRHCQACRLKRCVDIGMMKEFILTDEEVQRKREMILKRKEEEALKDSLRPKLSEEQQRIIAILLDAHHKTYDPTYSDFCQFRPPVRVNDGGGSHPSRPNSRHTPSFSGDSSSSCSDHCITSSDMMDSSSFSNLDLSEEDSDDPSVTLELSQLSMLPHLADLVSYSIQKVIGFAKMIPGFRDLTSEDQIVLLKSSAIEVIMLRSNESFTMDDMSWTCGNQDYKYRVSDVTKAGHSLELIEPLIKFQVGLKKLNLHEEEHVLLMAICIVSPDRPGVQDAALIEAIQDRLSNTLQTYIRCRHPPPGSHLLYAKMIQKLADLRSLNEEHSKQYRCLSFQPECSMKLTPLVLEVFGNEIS

CC(C)N1C(=O)c2ccccc2NS1(=O)=O
not listed: [18] | [19] | [20]
inactive: all other assays above

CCC(C)n1c(=O)[nH]c(C)c(Br)c1=O (centres undefined)
not listed: [12] | [19] | [20]
inactive: all other assays above

COCC(C)N(C(=O)CCl)c1c(C)csc1C (centres undefined)
active: [4] 39 µM | [5] 14.6 µM
inactive: [1] | [2] | [3] | [4] | [5] | [6] | [7] | [8] | [9] | [10] | [11] | [12] | [13] | [14] | [18] | [15] | [19] | [16] | [17]

Clc1cccc(C(Cl)(Cl)Cl)n1
not listed: [2] | [19]
inactive: all other assays above

COc1cc(Cl)c(OC)cc1Cl
active: [6] 3.09 µM
not listed: [2] | [19]
inactive: all other assays above

CCOc1nc(F)cc2nc(S(=O)(=O)Nc3c(Cl)cccc3Cl)nn12
active: [11] 27.9 µM | [13] 31.4 µM | [15] 20.9 µM
not listed: [12] | [19]
inactive: all other assays above

CC1(C)C(C(=O)OC(C#N)c2cccc(Oc3ccccc3)c2)C1(C)C (centres undefined)
active: [3] 10.1 µM | [4] 39 µM | [5] 12.9 µM | [7] 6.87 µM | [17] 30.9 µM
not listed: [12] | [19] | [20]
inactive: all other assays above

CC1(C)C(C=C(Cl)Cl)C1C(=O)OC(C#N)c1cccc(Oc2ccccc2)c1 (centres undefined)
active: [3] 8.06 µM | [6] 14 µM
not listed: [2]
inactive: all other assays above

CCOc1cc(C(C)(C)C)ccc1C1COC(c2c(F)cccc2F)=N1 (centres undefined)
inactive: [2] | [8] | [14] | [18] | [17]
active: [1] 32.1 µM | [3] 15.1 µM | [4] 22 µM | [5] 22.2 µM | [6] 27.6 µM | [7] 20 µM | [9] 33 µM | [10] 22.8 µM | [11] 14.3 µM | [13] 16.3 µM | [15] 19 µM | [16] 6.6 µM

CCOC(=O)C(C)OC(=O)c1cc(Oc2ccc(C(F)(F)F)cc2Cl)ccc1[N+](=O)[O-] (centres undefined)
active: [3] 13.3 µM | [6] 13.1 µM | [9] 10 µM | [11] 29.7 µM
not listed: [2]
inactive: all other assays above

CSC(=O)c1c(C(F)F)nc(C(F)(F)F)c(C(=O)SC)c1CC(C)C
active: [3] 14.6 µM | [4] 13.7 µM | [5] 15 µM | [6] 25.7 µM | [7] 16.8 µM | [17] 3.97 µM
not listed: [9] | [20]
inactive: all other assays above

CCOP(=S)(OCC)Oc1nc(Cl)n(C(C)C)n1
active: [8] 3.97 µM
not listed: [12] | [19] | [20]
inactive: all other assays above

CN/C(=N\[N+](=O)[O-])NCc1cnc(Cl)s1
inactive: all assays above

N#Cc1c(Cl)cccc1Cl
not listed: [2] | [12]
inactive: all other assays above
